Reference: PubChem BioAssay (EPA / NIEHS)
“And” between values parts separate entries of the source, which are not always exact repeats. Identical values can stand only once. Where a structure was tested more than once in an assay, its records may differ in their call. The source made the active and inactive calls. How the source made its calls: active means hit-call score of the fitted dose curve at least 0.9, where 1 is the maximum; inactive means score below 0.9.

Experiments:
[1] = APR_HepG2_CellCycleArrest_24hr: Apredica 24-hour HepG2 Assay for Cell Cycle Arrest (AID 2282905); conditions: imaging, actives raise or lower the signal;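 further: cell cycle arrest scored as ratio of 2N to 4N nuclear DNA content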
Method in brief: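 Readout: Hoechst 33342 nuclear DNA content by high-content fluorescent imaging, six images/well, 20x. Human HepG2 liver cells, 24 hr compound exposure, 0.39–200 uM, final DMSO 0.5% v/v. Gain or loss fitted relative to DMSO baseline.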

[2] = APR_HepG2_NuclearSize_24hr: Apredica 24-hour HepG2 Assay for Nuclear Size (AID 2282907); conditions: high-content imaging, actives raise or lower the signal
Method in brief: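 Read-out: nuclear diameter from Hoechst 33342 (2 ug/mL) imaging of fixed HepG2 cells, 20x, six fields/well. Compounds ran at 0.39–200 uM for 24 hr, 0.5% DMSO final. Gain or loss was fitted bidirectionally relative to the DMSO baseline.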

[3] = APR_HepG2_MitoticArrest_24hr: Apredica 24-hour HepG2 Assay for Mitotic Arrest (AID 2282910); conditions: high-content imaging, actives raise or lower the signal
Method in brief: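 High-content imaging of fixed HepG2 cells labeled with Hoechst 33342 and anti-phospho-histone H3, after 24 h treatment. Ten concentrations 0.39 to 200 uM in duplicate, final DMSO 0.5%; changes fitted both directions relative to DMSO.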

[4] = APR_HepG2_MitoMembPot_24hr: Apredica 24-hour HepG2 Assay for Mitochondrial Membrane Potential (AID 2282911); conditions: imaging, actives raise or lower the signal
Method in brief: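 Cells are dosed for 24 hr across 0.39 to 200 uM with solvent held at 0.5% DMSO. They are then stained with 250 nM MitoTracker Red CMXRos for 30 min, fixed in 3.7% formaldehyde and imaged.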

[5] = APR_HepG2_MitoMass_24hr: Apredica 24-hour HepG2 Assay for Mitochondrial Mass (AID 2282912); conditions: high-content imaging, actives raise or lower the signal
Method in brief: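 HepG2, 24 hr dosing, 10 concentrations 0.39–200 uM in duplicate, DMSO 0.5% final. MitoTracker Red CMXRos 250 nM, 30 min pre-fix; 3.7% formaldehyde fix. Imaging-based fluorescence intensity; gain/loss fit vs DMSO baseline.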

[6] = APR_HepG2_CellCycleArrest_72hr: Apredica 72-hour HepG2 Assay for Cell Cycle Arrest (AID 2282914); conditions: high-content imaging, actives raise or lower the signal
Method in brief: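 Read-out is Hoechst-stained nuclear DNA content measured by automated fluorescence imaging (20x, six images per well), fitted in both directions relative to DMSO. Human HepG2 liver cells received 0.39–200 uM compound for 72 hr at 0.5% v/v DMSO.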

[7] = APR_HepG2_CellLoss_72hr: Apredica 72-hour HepG2 Assay for Cell Loss (AID 2282915); conditions: high-content imaging
Method in brief: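 Cell number comes from Hoechst 33342-labelled nuclei, imaged at 20x after 3.7% formaldehyde fixation. Dosing was 0.39–200 uM, ten concentrations in duplicate, 0.5% DMSO final, for 72 h. Bidirectional fit relative to DMSO baseline.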

[8] = APR_HepG2_P-H2AX_72hr: Apredica 72-hour HepG2 Assay for H2AX Phosphorylation (AID 2282916); conditions: imaging, actives raise or lower the signal;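 further: phospho-histone H2A.x immunostain intensity per cell marking DNA damage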
Method in brief: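 Readout: phospho-H2A.x immunofluorescence (FITC secondary) plus Hoechst nuclear stain, high-content imaging at 20x, six fields/well. HepG2, 72 hr compound exposure, 0.39–200 uM, final DMSO 0.5% v/v. Gain or loss fitted relative to DMSO baseline.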

[9] = APR_HepG2_MicrotubuleCSK_72hr: Apredica 72-hour HepG2 Assay for Microtubule CSK Stabilty (AID 2282919); conditions: HepG2 microtubule cytoskeleton, high-content imaging, actives raise or lower the signal
Method in brief: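 High-content imaging of alpha-tubulin staining in fixed HepG2 cells after 72 hr treatment with ten concentrations from 0.39 to 200 uM (0.5% DMSO). Fitting was bidirectional against DMSO; taxol served as positive control.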

[10] = APR_HepG2_StressKinase_72hr: Apredica 72-hour HepG2 Assay for Stress Kinase (AID 2282921); conditions: HepG2 stress kinase (phospho-c-Jun) imaging, actives raise or lower the signal
Method in brief: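 Phospho-c-Jun immunofluorescence measured by high-content imaging at 20x, six fields per well; bidirectional curve fitting against DMSO as baseline. Dosing: 0.39–200 uM, 72 h, 0.5% DMSO final.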

[11] = APR_HepG2_StressKinase_24hr: Apredica 24-hour HepG2 Assay for Stress Kinase (AID 2282922); conditions: HepG2 stress kinase (phospho-c-Jun) imaging, actives raise or lower the signal
Method in brief: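 High-content imaging of phospho-c-Jun immunofluorescence in fixed, permeabilized HepG2 cells after 24 h dosing. Ten concentrations, 0.39 to 200 uM, run in duplicate at 0.5% v/v DMSO; gain or loss of signal versus DMSO.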

[12] = APR_HepG2_MitoMass_72hr: Apredica 72-hour HepG2 Assay for Mitochondrial Mass (AID 2282924); conditions: high-content imaging, actives raise or lower the signal;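 further: MitoTracker Red CMXRos stain intensity per cell imaged as mitochondrial mass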
Method in brief: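 Readout is imaged MitoTracker Red (250 nM, 30 min, pre-fixation) signal, fitted bidirectionally against DMSO baseline. Human HepG2 liver cells received compound 0.39–200 uM in duplicate for 72 hr, final DMSO 0.5%.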

[13] = APR_HepG2_NuclearSize_72hr: Apredica 72-hour HepG2 Assay for Nuclear Size (AID 2282925); conditions: high-content imaging, actives raise or lower the signal
Method in brief: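 Nuclear size was read by high-content imaging of Hoechst 33342 stain after formaldehyde fixation. Compounds ran 72 h on HepG2 at 0.39 to 200 uM, with final DMSO 0.5% v/v. Curves fitted both directions relative to DMSO control.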

[14] = ATG_CRE_CIS: Attagene CIS-FACTORIAL HepG2 Assay for human cAMP Responsive Element (CRE) binding protein 3 (AID 2282926); conditions: HepG2 CRE cis-reporter, Attagene multiplexed mRNA; actives raise or lower the signal
Method in brief: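 Assay format: transient reporter transfection of HepG2, 24 h treatment, total RNA isolation with DNase I step. Reporter abundance read by fluorescence after PCR and capillary separation; DMSO-normalised gain or loss fitting.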

[15] = biological target: CCAAT/enhancer-binding protein beta (Homo sapiens) (UniProt P17676); assay: ATG_C_EBP_CIS: Attagene CIS-FACTORIAL HepG2 Assay for human CCAAT/Enhancer Binding Protein (C/EBP) beta (AID 2282927); conditions: HepG2 Attagene cis-factorial transcription factor reporter; actives raise or lower the signal
Sequence of CCAAT/enhancer-binding protein beta (Homo sapiens) (P17676 whole entry, looked up): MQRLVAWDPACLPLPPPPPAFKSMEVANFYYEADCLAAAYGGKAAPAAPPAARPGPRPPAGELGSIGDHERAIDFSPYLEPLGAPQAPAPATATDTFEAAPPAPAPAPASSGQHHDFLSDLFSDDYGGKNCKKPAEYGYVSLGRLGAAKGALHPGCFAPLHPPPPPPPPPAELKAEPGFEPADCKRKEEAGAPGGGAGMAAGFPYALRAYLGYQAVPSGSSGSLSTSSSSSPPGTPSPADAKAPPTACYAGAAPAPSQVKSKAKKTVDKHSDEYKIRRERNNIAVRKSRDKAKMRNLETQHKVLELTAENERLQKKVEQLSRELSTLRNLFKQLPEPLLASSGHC
Method in brief: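 Changes in reporter mRNA, rather than exogenous chimeric receptor activity, reflect native C/EBP signalling in transfected HepG2 cells dosed for 24 h; transcripts are detected by RT-PCR and capillary electrophoresis.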

[16] = ATG_CMV_CIS: Attagene CIS-FACTORIAL HepG2 Assay for human CMV (Internal Marker) (AID 2282928); conditions: HepG2 CMV promoter reporter, transcription factor profiling; actives raise or lower the signal;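 further: endpoint acts as a background internal control marker rather than a target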
Method in brief: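 24 h chemical treatment, HepG2 with transient multi-reporter transfection; RNA → oligo(dT) RT → PCR → 6-FAM extension → HpaI digest → CE fluorescence. Bidirectional fit, DMSO negative control.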

[17] = ATG_DR4_LXR_CIS: Attagene CIS-FACTORIAL HepG2 Assay for human Liver X Receptor (LXR), DR4 submotif (AID 2282929); conditions: HepG2 Attagene DR4 cis-reporter, mRNA transcription; actives raise or lower the signal
Method in brief: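 Readout: reporter transcript fluorescence after RT-PCR and capillary electrophoresis, fitted bidirectionally against DMSO controls. Human HepG2 liver cells carried transiently transfected multiplexed reporter constructs; endogenous transcription factor activity measured 24 h post-dosing.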

[18] = biological target: Aryl hydrocarbon receptor (Homo sapiens) (UniProt P35869); assay: ATG_Ahr_CIS: Attagene CIS-FACTORIAL HepG2 Assay for human Aryl Hydrocarbon Receptor (Ahr) (AID 2282930); conditions: HepG2 AhR cis-factorial reporter transcription; actives raise or lower the signal
Sequence of Aryl hydrocarbon receptor (Homo sapiens) (P35869 whole entry, looked up): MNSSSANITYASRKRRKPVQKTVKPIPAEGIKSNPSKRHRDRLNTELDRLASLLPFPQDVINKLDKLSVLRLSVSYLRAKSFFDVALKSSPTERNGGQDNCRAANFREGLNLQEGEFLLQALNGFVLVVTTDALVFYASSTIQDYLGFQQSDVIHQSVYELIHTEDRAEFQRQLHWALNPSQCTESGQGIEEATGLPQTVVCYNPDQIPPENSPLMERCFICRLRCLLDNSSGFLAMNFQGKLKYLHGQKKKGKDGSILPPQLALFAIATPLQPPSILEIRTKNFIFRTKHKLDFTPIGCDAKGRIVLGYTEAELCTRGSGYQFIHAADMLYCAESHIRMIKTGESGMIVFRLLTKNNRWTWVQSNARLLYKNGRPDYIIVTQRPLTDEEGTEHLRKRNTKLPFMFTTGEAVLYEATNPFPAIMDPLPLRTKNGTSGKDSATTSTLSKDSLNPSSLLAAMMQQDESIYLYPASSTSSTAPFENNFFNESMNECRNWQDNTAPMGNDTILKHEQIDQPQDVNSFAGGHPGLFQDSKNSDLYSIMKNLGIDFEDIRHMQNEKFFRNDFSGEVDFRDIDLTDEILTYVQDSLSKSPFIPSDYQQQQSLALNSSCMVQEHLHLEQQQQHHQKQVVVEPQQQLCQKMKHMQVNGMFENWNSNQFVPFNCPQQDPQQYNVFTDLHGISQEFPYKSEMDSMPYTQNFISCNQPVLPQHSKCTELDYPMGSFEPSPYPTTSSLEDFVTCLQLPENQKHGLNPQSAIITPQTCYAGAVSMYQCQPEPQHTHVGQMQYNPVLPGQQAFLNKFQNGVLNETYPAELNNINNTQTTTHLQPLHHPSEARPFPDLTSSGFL
Method in brief: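 HepG2, transient MRTU (cis) transfection, 24 h exposure. RNA → cDNA → PCR → 6-FAM primer extension → HpaI 2 h 37 C → CE. Fit: bidirectional, DMSO baseline.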

[19] = APR_HepG2_p53Act_24hr: Apredica 24-hour HepG2 Assay for p53 Activation (AID 2282913); conditions: high-content imaging, actives raise or lower the signal;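 further: p53 protein immunofluorescence averaged per cell in HepG2 with Hoechst nuclei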
Method in brief: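 Human HepG2 liver cells; 24 hr cpd treatment, 0.39–200 uM, 0.5% DMSO final. Fixed in 3.7% formaldehyde, permeabilized with 0.5% Triton X-100, stained with anti-p53/Cy5 plus Hoechst 33342. Six images per well at 20x; gain or loss vs DMSO.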

[20] = APR_HepG2_p53Act_72hr: Apredica 72-hour HepG2 Assay for p53 Activation (AID 2282923); conditions: high-content imaging, actives raise or lower the signal;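 further: average cellular p53 protein immunofluorescence intensity in HepG2 cells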
Method in brief: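 Readout: p53 immunofluorescence quantified by automated high-content imaging at 20x, six fields per well, nuclei located via Hoechst. Dosing ran 72 hr over ten concentrations from 0.39 to 200 uM; bidirectional curve fitting against DMSO baseline.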

Measured: AC50

N#Cc1cccnc1
not listed: [19] | [20]
inactive: all other assays above

Oc1c(Cl)cc(Cl)cc1Cl
active: [18] 62.3 µM
not listed: [1] | [2] | [6] | [9] | [13] | [14]
inactive: all other assays above

c1csc(-c2ccc(-c3cccs3)s2)c1
active: [17] 2.08 µM | [18] 0.739 µM
inactive: [14] | [15] | [16]

CC(C)O.CC(C)O.OCCN(CCO)CCO.OCCN(CCO)CCO.[Ti]
not listed: [18] | [19] | [20]
inactive: all other assays above

ClCc1ccccc1CCl
inactive: [15] | [18]
active: [14] 9.56 µM | [16] 56 µM | [17] 16.6 µM

CN(N=O)C(N)=O
inactive: [14] | [15] | [16] | [17] | [18]

CCCCCCCCCCCCOS(=O)(=O)O
active: [17] 49.3 µM
inactive: [14] | [15] | [16] | [17]

c1ccc2sc(SNC3CCCCC3)nc2c1
active: [18] 4.84 µM
inactive: [14] | [15] | [16] | [17]

C=CC(=O)OCC(COC(=O)C=C)(COC(=O)C=C)COC(=O)C=C
active: [16] 8.92 µM | [17] 3.12 µM
inactive: [14] | [15] | [18]

Oc1cc(Cl)c(Cl)cc1Cl
active: [1] 35.7 µM | [3] 38.6 µM | [5] 46.7 µM | [7] 44.6 µM | [8] 42.4 µM | [10] 51.8 µM | [14] 39.7 µM | [15] 46.5 µM | [16] 27.2 µM
not listed: [19] | [20]
inactive: all other assays above

O=[N+]([O-])c1cccc2ccccc12
inactive: [14] | [15] | [16] | [17]
active: [18] 51.4 µM

O=[N+]([O-])c1ccccc1O
inactive: [14] | [15] | [16] | [17] | [18]

CCOP(=S)(OCC)SCS(=O)(=O)C(C)(C)C
inactive: [14] | [15] | [16] | [18]
active: [17] 29.2 µM

Clc1cccc(Cl)c1
not listed: [19] | [20]
inactive: all other assays above

OCCCCO
inactive: [14] | [15] | [16] | [17] | [18]

O=C(O)C1(c2ccc3c(c2)OC[C@H](Cc2ccc(-c4ccccc4)cc2)[C@H]3O)CCCC1
active: [4] 105 µM | [5] 112 µM | [6] 118 µM | [7] 86.9 µM | [8] 106 µM | [10] 116 µM | [11] 111 µM | [12] 112 µM | [16] 6.98 µM
not listed: [19] | [20]
inactive: all other assays above

Cc1cc(Cl)ccc1O
inactive: [14] | [15] | [16] | [17] | [18]

COc1ccccc1N
active: [4] 29.3 µM | [18] 78.3 µM
inactive: [1] | [2] | [3] | [5] | [6] | [7] | [8] | [10] | [11] | [13] | [14] | [15] | [16] | [18]

O=c1oc2ccccc2c(O)c1C(CC(O)c1ccc(-c2ccc(Br)cc2)cc1)c1ccccc1 (stereo not given)
inactive: [14] | [15] | [16] | [18]
active: [14] 39 µM | [17] 37.6 µM and 30.8 µM

OC(Cc1ccccc1Cl)(Cn1[nH]cnc1=S)C1(Cl)CC1 (stereo not given)
inactive: [14] | [15] | [16] | [17] | [18]

O=C(NC(=O)c1c(F)cccc1F)Nc1cc(Cl)c(OC(F)(F)C(F)C(F)(F)F)cc1Cl (stereo not given)
inactive: [14] | [15] | [16] | [17]
active: [18] 27.7 µM

CCCCC(CC)COC(=O)Cl (stereo not given)
inactive: [14] | [15] | [16] | [17] | [18]

C[As+](C)(C)CC(=O)[O-]
inactive: [14] | [15] | [16] | [17] | [18]
